# Screening data: PubChem BioAssay, National Center for Advancing Translational Sciences (NCATS)
# Gal4-VP16 FLuc: VP16 counterscreen qHTS for inhibitors of ROR gamma transcriptional activity | Potency, µM (series often up to 53.6 µM), without a hit: top-dose activity, negative = inhibition, actives largely listed as inhibitors | Drosophila S2 Gal4-VP16 UAS-luciferase, luminescence, 20 h | hit rate 3.5% among 310,000 | AID 2546, 2010;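 also: Gal4-VP16 expression switched on by copper sulfate through the metallothionein promoter; % is scaled to controls: 0 for no effect and ±100 for the full control effect; nearly all actives have a fitted effect of over 50% in size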
# SW480 rereplic: A quantitative high throughput screen for small molecules that induce DNA re-replication in SW480 colon adenocarcinoma cells. SW480 DNA re-replication, Hoechst DNA content imaging, 48 h. Potency, µM (titrated, usually from 46.1 µM), without a hit: top-dose re-replication activation, hits mostly activators. hit rate 1.8% among 340,000. AID 624297, 2012; also: % of control where 0% means no effect; nearly all actives have a fitted effect of over 55% in size
#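 Cells (250 per well) received 23 nL compound or DMSO by pin tool and were kept 48 hr at 37 C, 5% CO2. Nuclei were then stained with Hoechst for 40 min and scanned for DNA content.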
# KB-3-1 tox: qHTS assay for MDR1-selective chemotherapeutics: Primary screen using the parental adenocarcinoma cell KB-3-1 | KB-3-1 viability, CellTiter-Glo ATP luminescence, 72 h | Potency, µM (series often up to 46.1 µM), hits mostly cytotoxic | hit rate 1.4% among 400,000; also: % is scaled to controls: 0 for no effect and ±100 for the full control effect; nearly all actives have a fitted effect of over 60% in size
#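 Screening of KB-3-1 cells (DMEM, 10% FBS, phenol-red free) ran from lowest to highest compound concentration; after 72 h at 37 °C viability was read luminescently and curves fitted.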
# RORgamma inh: qHTS for inhibitors of ROR gamma transcriptional activity | Nuclear receptor ROR-gamma (Mus musculus), P51450 | Drosophila S2 Gal4-RORgamma UAS-luciferase reporter, 20 h | Potency, µM (top dose mostly 53.6 µM), for inactives: at the highest dose activity change, negative = inhibition, actives largely listed as inhibitors | hit rate 5.4% among 310,000 | AID 2551, 2010; also: % is scaled to controls: 0 for no effect and ±100 for the full control effect; nearly all actives have a fitted effect of over 60% in size
# Target sequence (P51450 whole entry, looked up, the tested form may be a part): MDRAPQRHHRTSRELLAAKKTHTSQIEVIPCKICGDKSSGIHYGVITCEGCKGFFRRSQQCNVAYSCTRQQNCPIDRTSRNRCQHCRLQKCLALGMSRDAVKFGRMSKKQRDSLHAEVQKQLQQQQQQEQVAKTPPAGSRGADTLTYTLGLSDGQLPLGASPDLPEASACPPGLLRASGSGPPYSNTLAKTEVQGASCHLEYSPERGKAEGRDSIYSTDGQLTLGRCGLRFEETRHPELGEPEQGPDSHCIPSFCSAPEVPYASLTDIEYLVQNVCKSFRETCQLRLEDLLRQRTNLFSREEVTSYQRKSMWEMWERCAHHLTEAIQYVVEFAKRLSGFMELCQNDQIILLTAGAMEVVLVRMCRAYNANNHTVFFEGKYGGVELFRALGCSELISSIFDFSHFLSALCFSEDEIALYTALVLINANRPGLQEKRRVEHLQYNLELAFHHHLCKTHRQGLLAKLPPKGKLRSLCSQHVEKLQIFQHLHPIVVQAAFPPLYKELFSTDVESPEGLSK
#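 Compounds are pin-transferred onto Drosophila Schneider cells expressing a copper-inducible Gal4–ROR gamma transactivation domain fusion. After 1 hr, copper sulfate is added to 700 uM final; luciferase is read 20 hr later.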
# KB-V1 cytotox: qHTS assay for MDR1-selective chemotherapeutics: Primary screen using the drug-selected MDR subline cells KB-V1; KB-V1 MDR cells viability, CellTiter-Glo, 72 h; Potency, µM (series often up to 46.1 µM), actives largely listed as cytotoxic; hit rate 3.4% among 400,000; AID 1347076, 2019; also: % is scaled to controls: 0 for no effect and ±100 for the full control effect; nearly all actives have a fitted effect of over 60% in size
#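 Following 72 h at 37 degrees C with compound, KB-V1 cell viability was read by CellTiter-Glo luminescence, medium being phenol-red-free DMEM plus 10% FBS; concentration-response parameters came from normalized, curve-fitted qHTS data.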
# MCF10A rereplic: A quantitative high throughput screen for small molecules that induce DNA re-replication in MCF 10a normal breast cells; MCF 10A DNA re-replication, Hoechst nuclear intensity, 48 h; Potency, µM (highest dose often 46.1 µM), for the others: top-dose activity, positive = re-replication, most hits filed as activators; hit rate 2.9% among 350,000; also: % of control where 0% means no effect; nearly all actives have a fitted effect of over 50% in size
# * marks the source's active call; other numbers are inactive results; i = inactive; ? = inconclusive; · = not tested or not shown; ! = repeats disagree. An excerpt weighted towards active compounds, which were near 10% of everything screened. Calls follow the shape of the dose curve; as a rule, active = well fitted curve in the direction sought with a large enough effect; inconclusive = small, poorly fitted or top-dose-only effect, or another doubt; inactive = no such curve, though single readings can be large; an effect the other way counts as inactive or inconclusive. Potency is read from the fitted curve at half-maximal effect.
SMILES,Gal4-VP16 FLuc,SW480 rereplic,KB-3-1 tox,RORgamma inh,KB-V1 cytotox,MCF10A rereplic
N#CCCn1c(=S)[nH]c2ccccc21,5%,1%,i,14%,i,-2%
COC(=O)c1nn(C23CC4CC(CC(C4)C2)C3)c2c1C(=O)N(c1ccc(Br)cc1)C2=O,5.6µM*,0%,i,-13%,i,-4%
Cc1ccsc1/C=C/c1ccc2cccc(O)c2n1,?,?,?,4.5µM*,13µM*,?
CCOc1ccc(NC(=O)C2CCCN(S(=O)(=O)c3cccc4nonc34)C2)cc1 (stereo not given),·,·,i,·,i,·
CC1(C(=O)NS(=O)(=O)Cc2ccccc2C(F)(F)F)CCN1C(=O)c1ccco1 (stereo not given),·,·,i,·,i,·
CC(=O)Nc1ccc(-c2csc(NNC(=O)c3ccccc3)n2)cc1,-4%,7%,i,8.9µM*,i,?
O=C(NCCc1ccc(F)cc1)C(=O)NCC(c1cccs1)S(=O)(=O)c1ccc(F)cc1 (stereo not given),·,·,i,·,i,·
O=C(Nc1nncs1)C1COc2ccccc2O1 (stereo not given),11%,0%,i,43%,i,0%
O=C(N/N=C/c1ccc([N+](=O)[O-])o1)c1ccc(NS(=O)(=O)c2cccs2)cc1,-4%,?,?,33%,?,18µM*
NCCC[C@@H](CC(=O)N[C@@H]1CCCC[C@H]1C(=O)N[C@H](CC(=O)N[C@@H](CCC(=O)O)CC(=O)O)Cc1c[nH]c2ccccc12)NC(=O)C[C@H](Cc1c[nH]c2ccccc12)NC(=O)[C@@H]1CNCC[C@H]1N,3%,·,·,17%,·,·
COc1ccc2c(CC(=O)N(C)CC3COc4ccccc4O3)coc2c1 (stereo not given),3%,2%,i,14%,18µM*,0%
O=C(CSCc1ccc(Cl)cc1)N/N=C/c1ccccc1,-7%,3%,i,9%,i,4%
S=C(Nc1ccccc1Oc1ccccc1)Nc1cccc(Cl)c1Cl,?,-41%,23µM*,13µM*,21µM*,?
NS(=O)(=O)c1ccc(NC(=S)NNC(=O)CCC(=O)Nc2ccccc2Cl)cc1,5%,-11%,i,-24%,i,5%
COc1cc(SC)ccc1C(=O)N1CCn2c3c(c4cc(C)ccc42)CCCC31 (stereo not given),·,·,i,·,i,·
CCn1c(COc2ccccc2C)nnc1SCC(=O)N1CCN(c2ccccc2)CC1,-13%,1%,?,41%,8.2µM*,-4%
CN(C)c1ccc(/C=C2\Oc3ccc(C#Cc4cccc(N)c4)cc3C2=O)cc1,·,5.2µM*,?,·,i,4.6µM*
COc1ccc(Cc2[nH]n3c(=O)cc(C(C)C)nc3c2-c2ccccc2)cc1,10µM*,10µM*,10µM*,3.5µM*,i,2.6µM*
COc1ccc(S(=O)(=O)N(CC(=O)O)c2ccccc2)cc1,-3%,5%,i,-2%,i,3.7µM*
CC(=O)Nc1ccc(NC(=O)CCS(=O)(=O)c2ccc3c(c2)CC(=O)N3C)cc1,·,·,i,·,?,·
CC(C)N(Cc1ccccc1)C(=S)NC(=O)C1(C)CC1(Cl)Cl (stereo not given),2.5µM*,-1%,?,0.56µM*,?,2%
Cn1ccc(NC(=O)c2ccc(Cl)cc2)n1,·,20%,i,·,i,-4%
CCc1ccc(-c2nc(CSCC(=O)N3CCN(c4ncccn4)CC3)c(C)o2)cc1,16µM*,-9%,i,16µM*,i,-1%
CCn1c(SCC(=O)N/N=C/c2ccc(C)s2)nc2ccccc21,?,?,13µM*,?,?,13µM*
CCOC(=O)c1c(NC(=O)CSc2nnc(-c3c[nH]c4ccccc34)n2CCOC)sc2c1CCCC2,-8%,?,18µM*,44%,i,15%
SMILES,Gal4-VP16 FLuc,SW480 rereplic,KB-3-1 tox,RORgamma inh,KB-V1 cytotox,MCF10A rereplic
COc1cc(C(=O)ON=C2C3CC4CC(C3)CC2C4)cc(OC)c1OC,?,?,i,?,i,9%
CCOC(=O)C1CCN(C(=O)c2ccccc2)c2scc(-c3ccccc3)c2C1=O (stereo not given),·,·,i,·,?,·
CCOC(=O)Cc1ccc(NC(=O)n2ncc3c(C)cccc32)cc1,·,·,i,·,i,·
Clc1ccc2c(N/N=C/c3ccccc3Br)ccnc2c1,18µM*,?,?,-110%,?,?
O=C(COc1ccccc1/C=C1\SC(=S)NC1=O)Nc1ccc(F)cc1,·,?,i,·,i,1.5µM*
COc1cc(OC)cc(C(=O)NCCCCCCNC(=O)c2cc(OC)cc(OC)c2)c1,·,?,i,·,18µM*,2%
CCC/C=C(\CCC)C(NC(=O)c1ccco1)c1ccc(C(=O)OC)cc1 (stereo not given),-6%,·,·,5%,·,·
CCN(CC(=O)NC1CCS(=O)(=O)C1)Cc1nc2c(Br)cc(Br)cc2c(=O)[nH]1 (stereo not given),-16%,3%,i,-36%,i,1%
[O-]/C(=C(\C(=S)Nc1ccc(Cl)cc1)[n+]1ccccc1)c1ccc(OC(F)F)cc1,-2%,-21%,i,5µM*,i,?
Cc1cccc2cc(CN(Cc3ccco3)C(=O)NC3CCCCC3)c(=O)[nH]c12,?,15%,i,?,3.7µM*,10%
COc1ccc(OC)c(NC(=O)Cn2c(=O)n(-c3ccc(Cl)cc3)c(=O)c3c(C)c(C)sc32)c1,·,·,i,·,?,·
CCCOP(=O)(c1ccc(N(C)C)cc1)C(Nc1ccccc1)c1ccc(C)cc1 (stereo not given),?,9%,i,?,21µM*,?
Cn1c(SCc2ccc(C(C)(C)C)cc2)nnc1C1COc2ccccc2O1 (stereo not given),-14%,?,?,?,i,21µM*
CCN(CC)S(=O)(=O)c1ccc(NC(=O)c2ccc(OCC3CCCO3)cc2)cc1 (stereo not given),·,-18%,i,·,15µM*,?
CCc1nc2ccc(C(=O)N3CCN(S(=O)(=O)CC)CC3)cn2c1N(CC)C(=O)NCCc1ccccc1,·,·,i,·,i,·
CCOc1ccc(C(C(=O)Nc2ccc(F)cc2)N(C(=O)Cn2nnc3ccccc32)C2CC2)cc1 (stereo not given),4%,?,i,33%,23µM*,8%
COc1c(O)cc2oc3cc(O)c(CC=C(C)C)c(O)c3c(=O)c2c1CC=C(C)C,25µM*!,·,·,?,·,·
O=C(Cn1ncc2c([nH]c3ccccc32)c1=O)Nc1cccc(C(F)(F)F)c1,·,·,i,·,i,·
CN(/N=C/c1c[nH]c2ccccc12)c1cnn(-c2ccc(F)c(Cl)c2)c(=O)c1Cl,1%,17%,i,-10%,i,?
CC(C(=O)c1ccc(-c2ccccc2)cc1)[n+]1ccccc1 (stereo not given),-6%,1%,?,?,i,19%
S=C(NCCCc1ccccc1)NCc1ccccc1,11µM*,-3%,i,6.3µM*,i,9%
